Experimental data published in PubChem BioAssay (EPA / NIEHS).
Where “and” joins values, the source holds several entries; their conditions need not be identical. Identical values can stand only once. Some structures have more than one record in an assay (separate samples or runs), and their calls can disagree. Calls of active or inactive are those of the source. Rule for the calls: active = hit-call score of the fitted dose curve at least 0.9, where 1 is the maximum; inactive = score below 0.9.

The compounds below were run on Hypoxia-inducible factor 1-alpha (Homo sapiens) (UniProt Q16665) (assay: LTEA_HepaRG_HIF1A: Life Technologies and Expression Analysis (LTEA) Assay for Hypoxia-inducible factor 1 (HIF1A) Trancription factor using HepaRG (AID 2283503;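 note: HIF1A transcript by TaqMan qRT-PCR normalized to ACTB GAPDH and POLR2A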)). Conditions: mRNA level, 48 h; actives raise or lower the signal.
Hypoxia-inducible factor 1-alpha (Homo sapiens), sequence (Q16665 whole entry, looked up): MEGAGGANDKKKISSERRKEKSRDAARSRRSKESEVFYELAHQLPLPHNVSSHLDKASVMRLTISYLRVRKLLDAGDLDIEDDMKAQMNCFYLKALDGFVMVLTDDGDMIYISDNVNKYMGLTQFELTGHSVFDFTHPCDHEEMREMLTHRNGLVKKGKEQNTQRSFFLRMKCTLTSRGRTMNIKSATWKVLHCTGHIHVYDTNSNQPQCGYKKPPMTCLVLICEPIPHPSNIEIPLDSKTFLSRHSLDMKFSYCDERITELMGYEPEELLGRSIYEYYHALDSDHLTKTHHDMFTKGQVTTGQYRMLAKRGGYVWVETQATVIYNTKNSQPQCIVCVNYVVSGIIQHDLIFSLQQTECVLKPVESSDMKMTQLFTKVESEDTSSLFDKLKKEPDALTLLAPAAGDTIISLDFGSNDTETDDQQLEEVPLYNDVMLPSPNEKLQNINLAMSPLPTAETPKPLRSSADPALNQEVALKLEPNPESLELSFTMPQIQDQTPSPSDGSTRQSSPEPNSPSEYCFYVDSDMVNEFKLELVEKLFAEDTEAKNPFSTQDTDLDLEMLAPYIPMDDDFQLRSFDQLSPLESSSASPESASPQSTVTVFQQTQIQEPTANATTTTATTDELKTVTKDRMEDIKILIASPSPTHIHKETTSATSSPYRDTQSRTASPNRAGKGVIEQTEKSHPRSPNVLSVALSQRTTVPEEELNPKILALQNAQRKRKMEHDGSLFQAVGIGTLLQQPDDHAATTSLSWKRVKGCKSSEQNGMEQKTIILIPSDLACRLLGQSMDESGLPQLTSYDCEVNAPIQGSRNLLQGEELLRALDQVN
Protocol: LTEA_HepaRG is a cell based, multiplexed-readout assay that uses HepaRG, a human liver cell line, with measurements taken at 48 hours after chemical dosing on a 96-well plate.LTEA_HepaRG_HIF1A is one of 102 assay component(s) measured in the LTEA HepaRG cell culture assay. It is a marker of Cell proliferation, survival, death.Data from the assay component LTEA_HepaRG_HIF1A was analyzed into 1 endpoint. This assay endpoint, LTEA_HepaRG_HIF1A, was analyzed with bidirectional fitting relative to DMSO as the negative control and baseline of activity. Using a type of inducible reporter, measures of mRNA induction for gain or loss-of-signal activity can be used to understand regulation of transcription factor activity. To generalize the intended target to other relatable targets, this assay endpoint is annotated to the dna binding intended target family, where the subfamily is basic helix-loop-helix protein.
A total of 1060 chemcials from the ToxCast library were tested in eight-point concentration-response experiments. Cell culture and cytotoxicity assays were conducted at Thermo Fisher Scientific's Custom Services facility (Madison, WI). A single lot of human HepaRG cells (Thermo Fisher Scientific, Frederick, MD) was used for the cell culture experiments. 96-well format collagen type I coated plates of human HepaRG cells were prepared using established methods. Briefly, cryopreserved HepaRG cells were thawed, plated at a density of approximately 100,000 cells/well in HepaRG Thaw, Plate, and General Purpose media (HPRG770, Thermo Fisher Scientific), and incubated for 48 hours. 0.5% DMSO was selected as vehicle control to balance the requisite need of DMSO in HepaRG cultures to maintain differentiation (for example, baseline metabolism, proportions of hepatocytes vs. cholangiocytes), while enabling further hepatic receptor pathway activation (for example, PXR and CAR) in response to chemical exposure. 48 hours after plating, the culture medium was replaced with HepaRG Serum-Free Incudtion Media. Cells were exposed to each test chemical in duplicate and maintained in CO2 incubators for another 48 hours. Chemical plates were thawed to room temperature and 200x concentrations of treatment groups were prepared. 8-point conentration-reponse curves were made with the highest exposure at 100 uM, followed by half-log dilutions, all in 0.5% DMSO. Each test plate contained variouse controls, induction positive controls (1mM phenobarbital), cytotoxicity positive controls ([…] aflatoxin B1), vehicle controls (0.5% DMSO), and total lysis controls (0.5% DMSO). Cell morphology images were taken using an Essen IncuCyte FLR automated microscope, with six 96-well plates imaged in about 24 minutes. Images were captured and exported and JPEG files. Spent culture media was transfered to black-well plates for the LDH assay, and remaining media was sorted at -80 C for later use. Cells were treated with RLT buffer and frozen until shipped for gene expression analysis. Total RNA was isolated from the cell suspension in 75 uL of Buffer RLT (Qiagen, Germantown, MD 20874) by Quintiles/Expression Analysis (Durham, NC) using a custom isolation procedure. Total RNA from each plate well was transferred to a preamplification plate. Fluidigm's 96.96 Dynamic ArrayTM (Fluidigm, Amsterdam, the Netherlands) technology was used for gene expression analyses by quantitative reverse transcription polymerase chain reaction (qRT-PCR, performed by Quintiles/Expression Analysis, Durham, NC)89. Standard TaqManTM Assays (Applied Biosystems/ThermoFisher Scientific, Foster City, CA) were used to assess the expression of 93 genes selected based on their selectivity and sensitivity to important hepatic receptors known to be modulated by environmental chemicals; importance in human hepatocyte functionality; and hepatotoxicity. […]

SMILES	outcome	AC50
C=CCC1=C(C)[C@@H](OC(=O)[C@@H]2[C@@H](C=C(C)C)C2(C)C)CC1=O	inactive	–
COC(=O)c1ccccc1C(=O)OC	inactive	–
CCc1nn(C)c(C(=O)NCc2ccc(C(C)(C)C)cc2)c1Cl	inactive	–
Oc1ccccc1-c1ccccc1	inactive	–
CNC(=O)ON=CC(C)(C)SC	inactive	–
CC1COC(Cn2cncn2)(c2ccc(Oc3ccc(Cl)cc3)cc2Cl)O1 (stereo not given)	–	11.6 µM (active)
CCCC1COC(Cn2cncn2)(c2ccc(Cl)cc2Cl)O1 (stereo not given)	–	50 µM (active)
COc1ccc(C(c2ccc(OC)cc2)C(Cl)(Cl)Cl)cc1	inactive	–
OC(c1ccc(Cl)cc1)(c1cncnc1)c1ccccc1Cl (stereo not given)	inactive	–
COC(=O)C(C)Oc1ccc(Oc2ccc(Cl)cc2Cl)cc1 (stereo not given)	inactive	–
O=C(O)c1nc(Cl)ccc1Cl	inactive	–
N#CC(CCc1ccc(Cl)cc1)(Cn1cncn1)c1ccccc1 (stereo not given)	–	73.7 µM (active)
CO/C=C(/C(=O)OC)c1ccccc1Oc1cc(Oc2ccccc2C#N)ncn1	inactive	86.1 µM (active)
Fc1ccc(Oc2ccnc3cc(Cl)cc(Cl)c23)cc1	inactive	–
CC(C)C1(C)N=C(c2nc3ccccc3cc2C(=O)O)NC1=O (stereo not given)	inactive	–
COC(=O)N(OC)c1ccccc1COc1ccn(-c2ccc(Cl)cc2)n1	–	50 µM (active)
Cc1cc(Cl)ccc1OCC(=O)O	inactive	–
COC(=O)C=C(C)OP(=O)(OC)OC	inactive	–
CNC(=S)S	inactive	–

SMILES	outcome	AC50
COc1cnc(OC)n2nc(NS(=O)(=O)c3c(OCC(F)F)cccc3C(F)(F)F)nc12	inactive	–
CCON=C(CC)C1=C(O)CC(c2c(C)cc(C)cc2C)CC1=O (stereo not given)	inactive	–
Cc1c(F)c(F)c(COC(=O)C2C(/C=C(\Cl)C(F)(F)F)C2(C)C)c(F)c1F (stereo not given)	inactive	–
O=C(Nc1ccccc1)Nc1ccnc(Cl)c1	inactive	–
N#Cc1cc(Br)c(O)c(Br)c1	–	40 µM (active)
CCNc1nc(Cl)nc(NC(C)C)n1	inactive	–
CC(Oc1ccc(Cl)cc1Cl)C(=O)O (stereo not given)	inactive	–
CCCCNC(=O)n1c(NC(=O)OC)nc2ccccc21	inactive	–
C=CCC1=C(C)C(OC(=O)C2C(C=C(C)C)C2(C)C)CC1=O (stereo not given)	inactive	–
Cc1ccc(-c2c(Cl)nc(C#N)n2S(=O)(=O)N(C)C)cc1	inactive	–
CS/C(C)=N/OC(=O)N(C)SN(C)C(=O)O/N=C(\C)SC	inactive	–
CCOP(=S)(OCC)SCn1c(=O)oc2cc(Cl)ccc21	inactive	–
CCCN(CCC)c1c([N+](=O)[O-])cc(S(N)(=O)=O)cc1[N+](=O)[O-]	inactive	94.2 µM (active) and 84.5 µM (active)
CON(C)C(=O)Nc1ccc(Cl)c(Cl)c1	inactive	–
O=C(O)COc1nc(Cl)c(Cl)cc1Cl	inactive	–
CCOC(=O)C(Cl)Cc1cc(-n2nc(C)n(C(F)F)c2=O)c(F)cc1Cl (stereo not given)	inactive	–
COP(=S)(OC)Oc1nc(Cl)c(Cl)cc1Cl	inactive	–
CCCCOC(=O)c1ccccc1C(=O)OCCCC	inactive	–
CCCCNC(=O)OCC#CI	inactive	–
